Records with an inconclusive call do not appear. Activity calls are given as the source filed them. The call rests on the fitted dose curve; tested in HEK293 reporter line.
Further: nearly all actives have a fitted effect of over 80% in size.
Potency means the concentration at half of the fitted maximal effect.

A short description of one assay: qHTS for Inhibitors of the Functional Ribonucleoprotein Complex (vRNP) of Lassa (LASV) Arenavirus: Viability assay - alamar blue signal for LASV Primary Screen (AID 1347083). The following applies: cell viability, alamar blue fluorescence (LASV minigenome counter-screen); series mostly up to 57.5 µM. For orientation: qHTS replaces the single test concentration by a dilution series.
In the case of `Cc1cc(-c2ccc(CC(=O)Nc3ccc(-c4cccnc4)cc3)cc2)ccn1`, the Potency is 19.3 µM (active). As to `CN1CCN(c2cc(C(=O)Nc3ccc4c(c3)-c3c(c(C(N)=O)nn3-c3ccc(F)cc3)CC4)c(Cl)cn2)CC1`, the Potency is 2.73 µM (active). In the case of `CCOc1cc(C(=O)Nc2ccc(Cl)c(-c3nc4ccccc4[nH]3)c2)cc(OCC)c1OCC`, the Potency is 17.2 µM (active).

The next assay in a line: qHTS for Inhibitors of the Functional Ribonucleoprotein Complex (vRNP) of Lymphocytic Choriomeningitis Arenaviruses (LCMV): Viability assay - alamar blue signal for LCMV Primary Screen (AID 1347085). The following applies: alamar blue viability counter-screen, LCMV vRNP screen cells; series mostly up to 57.5 µM.
As to `CCCCc1nc2cc(C=CC(=O)NO)ccc2n1CCN(CC)CC`, the Potency was 7.69 µM (active). The same measure, in the same setting: in the case of `CN(C)CCCNC(=O)c1ccc(-c2cc(O)c3ncccc3c2)cc1` it was 19.3 µM (active); in that of `C[C@]1(CO)CN(c2cc(C(=O)Nc3ccc4c(c3)-c3c(c(C(N)=O)nn3-c3ccc(F)cc3)CC4)c(Cl)cn2)C[C@@]1(C)CO`, 1.37 µM (active). `Cc1[nH]c2ccccc2c1CCNCc1ccc(C=CC(=O)NO)cc1`: the Potency is 0.863 µM (active). As to `CC=C1NC(=O)[C@H]2CSSCCC=C[C@H](CC(=O)N[C@H](C(C)C)C(=O)N2)OC(=O)[C@H](C(C)C)NC1=O`, the Potency is 0.0968 µM (active). For the compound `CC(C)c1ccc(Cn2ccc3c4c(N)nc(NC5CC5)nc4ccc32)cc1`, the Potency is 7.69 µM (active). The same measure, in the same setting: in the case of `CCn1c(-c2nonc2N)nc2c(C#CC(C)(C)O)ncc(OC[C@H]3CCCNC3)c21` it was 0.153 µM (active); in that of `Cc1cc(Nc2cc(N3CCN(C)CC3)nc(Sc3ccc(NC(=O)C4CC4)cc3)n2)n[nH]1`, 38.5 µM (active); in that of `CN(c1ncccc1CNc1nc(Nc2ccc3c(c2)CC(=O)N3)ncc1C(F)(F)F)S(C)(=O)=O`, 34.3 µM (active). In the case of `Cc1cc(Nc2cc(N3CCN(C)CC3)nc(C=Cc3ccccc3)n2)n[nH]1`, the Potency is 31.4 µM (active).

Turning to `Cc1cccc(C=NNc2cc(N3CCOCC3)nc(OCCc3ccccn3)n2)c1`, the Potency is 1.37 µM (active). Take `COc1cc2c(Oc3ccc(NC(=O)C4(C(=O)Nc5ccc(F)cc5)CC4)cc3F)ccnc2cc1OCCCN1CCOCC1`: the Potency is 21.7 µM (active). The same measure, in the same setting: in the case of `COc1cc(=C2C=c3ccccc3=N2)[nH]c1=Cc1[nH]c(C)cc1C` it was 21.7 µM (active); in that of `CCCS(=O)(=O)Nc1ccc(F)c(C(=O)c2c[nH]c3ncc(Cl)cc23)c1F`, 2.73 µM (active). `CC[C@@H]1C(=O)N(C)c2cnc(Nc3ccc(C(=O)NC4CCC(N5CCN(CC6CC6)CC5)CC4)cc3OC)nc2N1C(C)C` (some centres undefined): the Potency is 0.0968 µM (active).

In the case of `Cc1ccc(C(=O)Nc2ccc(CN3CCN(C)CC3)c(C(F)(F)F)c2)cc1C#Cc1cnc2cccnn12`, the Potency is 3.43 µM (active).
